GPT2 inh = GPT2 alanine aminotransferase inhibition; Recombinant GPT2, coupled pyruvate oxidase/HRP Amplex Red fluorescence; Potency, µM (highest dose often 57.7 µM), actives largely listed as inhibitors; 0.25% of 100,000 active; AID 1671188; further: nearly all actives have a fitted effect of over 60% in size
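GPT2 10ng/uL, a-KG 250uM, L-Ala 2mM, HEPES pH7.5 + 0.0001% Tween; 30 min RT. Then Amplex mix (PO/HRP/ThPP), 30 min RT dark, fluorescence. AOA 50uM used as positive control.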
hNpr1 antagonist = antagonists of human natriuretic peptide receptor Npr1. HEK293 hNpr1 GloSensor cGMP, ANP-stimulated luminescence. AID 1347048. P16066. 1.6% of 76,000 active. Potency, µM (top dose mostly 46.3 µM), actives largely listed as inhibitors; calls by dose curve; further: nearly all actives have a fitted effect of over 60% in size
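HEK293 cells stably expressing human Npr1 and cGMP GloSensor pGS-40F, loaded 2 h with 2% GloSensor reagent, given compound 30 min at room temperature. Luminescence read before and 20 min after 0.1 nM hNppA.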
3T3 cytotox = kills NIH 3T3 cells; NIH 3T3 viability, CellTiter-Glo ATP luminescence, 48-72 h; Potency, µM (doses to about 96.7 µM), most hits filed as inhibitors; 4.3% of 94,000 active; AID 1345082; further: nearly all actives have a fitted effect of over 55% in size
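Cells were seeded at 400 per well, treated with pin-transferred compound, and kept 48 or 72 hr at 37 °C before CellTiter-Glo addition and luminescence imaging of cellular ATP.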
FLuc inh = inhibitors of firefly (Photinus pyralis) luciferase. P08659. Potency, µM (top dose mostly 115 µM), most hits filed as inhibitors. 2.5% of 76,000 active. AID 1347043. purified P. pyralis luciferase, luminescence, biochemical; further: nearly all actives have a fitted effect of over 65% in size
Target sequence (P08659 whole entry, looked up): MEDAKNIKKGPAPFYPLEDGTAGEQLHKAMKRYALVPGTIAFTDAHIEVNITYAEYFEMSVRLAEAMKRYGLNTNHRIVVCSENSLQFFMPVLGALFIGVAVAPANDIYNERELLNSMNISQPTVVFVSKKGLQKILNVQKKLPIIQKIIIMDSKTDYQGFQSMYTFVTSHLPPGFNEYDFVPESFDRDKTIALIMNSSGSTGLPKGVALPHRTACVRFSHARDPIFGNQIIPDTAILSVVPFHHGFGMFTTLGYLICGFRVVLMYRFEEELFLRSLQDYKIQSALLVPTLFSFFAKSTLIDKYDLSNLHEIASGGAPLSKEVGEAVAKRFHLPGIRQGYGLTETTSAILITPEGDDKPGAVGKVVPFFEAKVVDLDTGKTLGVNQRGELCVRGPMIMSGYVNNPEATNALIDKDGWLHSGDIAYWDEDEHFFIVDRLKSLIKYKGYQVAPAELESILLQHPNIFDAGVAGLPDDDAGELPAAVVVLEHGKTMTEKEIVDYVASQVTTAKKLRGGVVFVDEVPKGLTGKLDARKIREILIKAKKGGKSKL
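Purified 10nM P. pyralis luciferase with 10uM D-luciferin and 10uM ATP in 50mM Tris acetate pH 7.5, 10mM Mg acetate, 0.01% Tween-20, 0.05% BSA. qHTS titration; luminescence read by CCD imager.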
HEK cytotox = HEK 293 cell cytotoxicity | 6.6% of 94,000 active | HEK 293 viability, ATP luminescence (CellTiter-Glo), 48-72 h | Potency, µM (highest dose often 115 µM), actives largely listed as inhibitors; further: nearly all actives have a fitted effect of over 60% in size
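CellTiter-Glo luminescence (cellular ATP) was read after 48 or 72 hr of compound exposure at 37 degree Celsius. Cells were HEK 293 plated at 250 cells/well.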
NPR1 antag cnf = confirmation of human Npr1 natriuretic peptide receptor antagonists; shares compounds with hNpr1 antagonist; HEK293 hNpr1 cGMP GloSensor luminescence, ANP-stimulated; Potency, µM (titrated, usually from 57.6 µM), usual class: inhibitors; 76% of 1,400 active; calls by dose curve; further: nearly all actives have a fitted effect of over 70% in size
Npr2 selectivity = antagonizes human Npr2, subtype selectivity check. shares compounds with hNpr1 antagonist. Potency, µM (highest dose often 57.6 µM), hits mostly inhibitors. AID 1347046. HEK293 hNpr2 GloSensor cGMP luminescence, CNP-stimulated. 67% of 1,400 active; calls by dose curve; further: nearly all actives have a fitted effect of over 70% in size
FLuc counter = FLuc enzyme inhibition, Npr1 counter-screen; purified FLuc enzyme, luminescence, Km substrate; 0.7% of 1,400 active; shares compounds with hNpr1 antagonist; Potency, µM (titrated, usually from 57.6 µM), hits mostly inhibitors; AID 1347047; further: series mostly up to about 58 µM
GloSensor cGMP = reduces cGMP signal in GloSensor control cells. HEK293 GloSensor cGMP, SNP-stimulated, luminescence. 69% of 1,400 active. AID 1347051. shares compounds with hNpr1 antagonist. Potency, µM (series often up to 57.6 µM), most hits filed as inhibitors; calls by dose curve; further: nearly all actives have a fitted effect of over 70% in size
Of the large screens only hits and unclear results are named; the others gave an inactive call (follow-up assays come after a bar, where shown). Shown are actives, neighbours in structure and some others; about 10% of the full set was active somewhere. Unless noted, the call rests on the fitted dose curve; in most records, active means well fitted curve in the direction sought with a large enough effect; inconclusive means small, poorly fitted or top-dose-only effect, or another doubt; inactive means no such curve, though single readings can be large; an effect the other way counts as inactive or inconclusive.

c1cncc(Nc2cc3c(cn2)CN(CC2CCOCC2)CCN3)c1	3T3 cytotox inconclusive, FLuc inh inconclusive
FC(F)(F)c1ccc(CN2CCC3(CC(c4cccnc4)=NO3)C2)cc1 (configuration not stated)	HEK cytotox inconclusive (no result: hNpr1 antagonist, FLuc inh)
CCC(C)NC(=O)N1CC(Oc2ccc(-c3noc(C4CCOCC4)n3)cc2)C1 (configuration not stated)	hNpr1 antagonist 7.9µM, 3T3 cytotox inconclusive, HEK cytotox inconclusive | NPR1 antag cnf 5.4µM | Npr2 selectivity 6.1µM | FLuc counter inactive | GloSensor cGMP 4.8µM
CN(C)CCN(C)Cc1cn(Cc2ccccc2)nc1-c1ccc2c(c1)OCO2	none
O=C(NC1CC1)c1ccc2nnc(Cc3ccc(Cl)cc3)n2c1	3T3 cytotox inconclusive, HEK cytotox inconclusive (no result: hNpr1 antagonist, FLuc inh)
COc1ccc(/C=C/CN2CC(=O)N(c3ccccc3C#N)CC2C)cc1 (configuration not stated)	3T3 cytotox inconclusive, HEK cytotox inconclusive
O=C(CCC1CCCN(S(=O)(=O)c2ccccc2)C1)N1CCN(c2ccccn2)CC1 (configuration not stated)	hNpr1 antagonist inconclusive, 3T3 cytotox inconclusive, HEK cytotox 45µM | NPR1 antag cnf inconclusive | Npr2 selectivity inconclusive | FLuc counter inactive | GloSensor cGMP inconclusive
O=C(NCCCn1ccnc1)c1nc(-c2ccccc2)cc2[nH]ccc12	hNpr1 antagonist inconclusive, 3T3 cytotox inconclusive, HEK cytotox inconclusive | NPR1 antag cnf inconclusive | Npr2 selectivity inconclusive | FLuc counter inactive | GloSensor cGMP inactive
O=C(Nc1ccc(Cl)cc1)c1nc2c(o1)CCN(Cc1ccc3cn[nH]c3c1)CC2	hNpr1 antagonist 0.56µM, 3T3 cytotox inconclusive, HEK cytotox 45µM | NPR1 antag cnf 3.5µM | Npr2 selectivity 4µM | FLuc counter inactive | GloSensor cGMP 4µM
COc1ccc(C2Cn3nnc(C(=O)Nc4cc(C)ccc4F)c3CO2)cc1 (configuration not stated)	3T3 cytotox inconclusive, HEK cytotox inconclusive
O=C(NC1CCCc2c1[nH]c1ccc(Cl)cc21)c1ccncc1 (configuration not stated)	hNpr1 antagonist inconclusive, 3T3 cytotox inconclusive, HEK cytotox 22.4µM | NPR1 antag cnf inconclusive | Npr2 selectivity inactive | FLuc counter inactive | GloSensor cGMP inactive
COc1ccccc1-c1[nH]nc2ncc(C(=O)NCC3CC3)nc12	hNpr1 antagonist inconclusive, 3T3 cytotox inconclusive, HEK cytotox inconclusive | NPR1 antag cnf inconclusive | Npr2 selectivity 25µM | FLuc counter inactive | GloSensor cGMP inactive
O=C(C1CCCC1)N1CCC(c2nn(-c3ccccn3)c(=O)[nH]2)CC1	none (no result: hNpr1 antagonist, FLuc inh)
COCCC(=O)N1CCCC(Cc2nc(C3CCOCC3)no2)C1 (configuration not stated)	none | NPR1 antag cnf inactive | Npr2 selectivity inactive | FLuc counter inactive | GloSensor cGMP inactive
O=C(c1cccc(Cl)c1)N1CCC(C(=O)N2CCCC2c2nc3ccncc3[nH]2)CC1 (configuration not stated)	none (no result: hNpr1 antagonist, FLuc inh)
CCCCOc1ccc(-c2nc(C3CC(=O)N(c4ccc(OC)cc4)C3)no2)cc1 (configuration not stated)	none
Cc1ccc(S(=O)(=O)NC[C@H]2O[C@H](Cc3cc(-c4cccc(O)c4)on3)CC[C@@H]2O)cc1	GPT2 inh inconclusive, hNpr1 antagonist inconclusive, 3T3 cytotox inconclusive, HEK cytotox inconclusive | NPR1 antag cnf inconclusive | Npr2 selectivity inconclusive | FLuc counter inconclusive | GloSensor cGMP inconclusive
Cc1nn(CCC#N)c(C)c1[C@@H]1C=C[C@@H](NCc2ccc(F)cc2)C1	none
Cc1cccc(CN2CCNc3cnc(-c4ccccc4)cc3C2)c1	3T3 cytotox inconclusive, HEK cytotox inconclusive
COc1ccc(CN2C=C(C(=O)OCc3nc(-c4cccc(OC)c4)no3)C(C)=NS2(=O)=O)cc1	hNpr1 antagonist inconclusive, 3T3 cytotox inconclusive | NPR1 antag cnf inconclusive | Npr2 selectivity inactive | FLuc counter inactive | GloSensor cGMP inconclusive
COc1ccc(-c2cn3c(n2)CO[C@@H](CNS(=O)(=O)c2ccc(C)cc2)C3)cc1	hNpr1 antagonist 28µM | NPR1 antag cnf 31µM | Npr2 selectivity 31µM | FLuc counter inconclusive | GloSensor cGMP 28µM
O=C1Nc2ccccc2CN(CC2CCCCC2)C12CCNC2 (configuration not stated)	3T3 cytotox 22µM, HEK cytotox 89µM (no result: hNpr1 antagonist, FLuc inh) | NPR1 antag cnf inconclusive | Npr2 selectivity 14µM | FLuc counter inactive | GloSensor cGMP inactive
CCC1Oc2ccc(NC(=O)c3ccc(F)cc3F)cc2CN(Cc2ccc3c(c2)OCO3)C1=O (configuration not stated)	HEK cytotox inconclusive
COCCNC(=O)C1CCCN(c2nccc(Nc3ccccc3OC)n2)C1 (configuration not stated)	3T3 cytotox inconclusive, HEK cytotox inconclusive (no result: hNpr1 antagonist, FLuc inh)
Cc1nn(-c2ccc(C(F)(F)F)cc2)c(C)c1[C@@H]1C=C[C@@H](NC(=O)COCC(=O)O)C1	none
O[C@H]1CC[C@@H](Cc2cc(-c3ccc(F)cc3)on2)O[C@@H]1CNC1CCCCC1	hNpr1 antagonist inconclusive, 3T3 cytotox 39.8µM, HEK cytotox inconclusive | NPR1 antag cnf inconclusive | Npr2 selectivity inconclusive | FLuc counter inactive | GloSensor cGMP inactive
CC(C)(C)C(=O)NC[C@H]1O[C@H](Cc2cc(-c3ccc(F)cc3)on2)CC[C@@H]1O	hNpr1 antagonist inconclusive, HEK cytotox inconclusive | NPR1 antag cnf inconclusive | Npr2 selectivity inconclusive | FLuc counter 19.8µM | GloSensor cGMP inconclusive
CCc1cnc(C)nc1N1CCOC(c2ccc(Cl)cc2)C1 (configuration not stated)	GPT2 inh inconclusive, hNpr1 antagonist 10µM, 3T3 cytotox inconclusive, HEK cytotox 11.2µM | NPR1 antag cnf 13.7µM | Npr2 selectivity 15.3µM | FLuc counter inactive | GloSensor cGMP 12.2µM
O=C(Nc1cccc(F)c1)C1CCN(C(=O)c2ncn3c2COC(c2ccc(F)cc2)C3)CC1 (configuration not stated)	GPT2 inh inconclusive, hNpr1 antagonist inconclusive, HEK cytotox inconclusive | NPR1 antag cnf inconclusive | Npr2 selectivity inactive | FLuc counter inactive | GloSensor cGMP inconclusive
Cc1cc(F)cc(CN2CCc3nc(C(=O)NCC4CC4)oc3CC2)c1	hNpr1 antagonist 22.4µM, 3T3 cytotox inconclusive, HEK cytotox inconclusive | NPR1 antag cnf 31.4µM | Npr2 selectivity 28µM | FLuc counter inactive | GloSensor cGMP 28µM
COc1cccc(CNC(=O)[C@@H]2C[C@@H](O)CN2C2CCN(C(=O)c3cccc(C)c3)CC2)c1	none
